Screening results deposited in PubChem BioAssay by National Center for Advancing Translational Sciences (NCATS).
Most compounds without a hit are left out; they make up all but 12% or so of the library.
HP1b binding inh: HTS for Inhibitors of HP1-beta Chromodomain Interactions with Methylated Histone Tails; Chromobox protein homolog 1 (Homo sapiens), P83916; Potency, µM (highest dose often 114 µM), without a hit: at the top dose activity change, negative = inhibition, actives largely listed as inhibitors; hit rate 0.56% among 390,000; AlphaScreen HP1-beta / biotin-H3K9me3 peptide binding; also: nearly all actives have a fitted effect of over 70% in size
Target sequence (P83916 whole entry, looked up): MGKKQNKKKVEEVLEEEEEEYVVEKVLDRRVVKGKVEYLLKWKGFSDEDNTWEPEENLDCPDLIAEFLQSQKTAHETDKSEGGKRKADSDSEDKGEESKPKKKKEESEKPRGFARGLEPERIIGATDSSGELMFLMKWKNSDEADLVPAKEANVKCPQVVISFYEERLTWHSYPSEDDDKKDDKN
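Compound inhibition of the preformed complex between 50 nM HP1-beta and 50 nM biotinylated H3K9me3 peptide was read by AlphaScreen. Buffer was PBS pH 7.4 with 0.01% Tween-20. Incubations ran 30 min at room temperature, with 10 ug/mL donor/acceptor beads.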
L3MBTL1 block: qHTS Assay for the Inhibitors of L3MBTL1; Lethal(3)malignant brain tumor-like protein 1 (Homo sapiens), Q9Y468; AlphaScreen L3MBTL1–H3K9me1 peptide binding; Potency, µM (titrated, usually from 57.1 µM), inactives show top-dose activity, negative = inhibition, hits mostly inhibitors; hit rate 0.66% among 230,000; AID 485360, 2010; also: % is scaled to controls: 0 for no effect and ±100 for the full control effect; nearly all actives have a fitted effect of over 60% in size
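AlphaScreen proximity signal between nickel-chelate acceptor and streptavidin donor beads (final 10 ug/mL) reports binding of 50 nM L3MBTL1 to 75 nM biotin-H3 K9me1 peptide; complex incubated with compounds 30 min at room temperature; cefsulodin titration as control.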
JMJD2A Tudor: qHTS Assay for Inhibitors of JMJD2A-Tudor Domain; Lysine-specific demethylase 4A (Homo sapiens), O75164; AlphaScreen JMJD2A-Tudor / H3K4me3 peptide binding; Potency, µM (series often up to 114 µM), inactives show at the top dose activity change, negative = inhibition, usual class: inhibitors; hit rate 4.4% among 390,000; AID 504339, 2011; also: % is scaled to controls: 0 for no effect and ±100 for the full control effect; nearly all actives have a fitted effect of over 50% in size
G9a inh: qHTS Assay for Inhibitors of Histone Lysine Methyltransferase G9a. Histone-lysine N-methyltransferase EHMT2 (Homo sapiens), Q96KQ7. G9a H3K9 monomethylation, AlphaScreen, 2 h. Potency, µM (titrated, usually from 102 µM), for inactives: top-dose activity, negative = inhibition, usual class: inhibitors. hit rate 8.8% among 350,000. AID 504332, 2011; also: % is scaled to controls: 0 for no effect and ±100 for the full control effect; nearly all actives have a fitted effect of over 75% in size
Target sequence (Q96KQ7 913-1193 limits assumed): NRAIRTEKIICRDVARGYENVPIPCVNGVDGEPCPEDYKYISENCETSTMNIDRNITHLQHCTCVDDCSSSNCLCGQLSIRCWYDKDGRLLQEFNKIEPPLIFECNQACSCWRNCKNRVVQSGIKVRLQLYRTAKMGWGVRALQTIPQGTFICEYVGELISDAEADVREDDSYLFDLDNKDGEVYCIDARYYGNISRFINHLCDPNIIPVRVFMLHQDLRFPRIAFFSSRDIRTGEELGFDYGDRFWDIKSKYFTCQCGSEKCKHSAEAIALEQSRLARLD
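Signal arises when biotinylated H3K9 peptide, once monomethylated, bridges streptavidin donor and antibody-captured acceptor beads. Enzyme at 20 nM was preincubated 15 min with test compounds; peptide 500 nM and SAM 20 uM then reacted for 2 h.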
BAZ2B block: qHTS Assay for Inhibitors of BAZ2B | Bromodomain adjacent to zinc finger domain protein 2B (Homo sapiens), Q9UIF8 | AlphaScreen BAZ2B-H3K14Ac peptide displacement | Potency, µM (series often up to 114 µM), inactives show at the top dose activity change, negative = inhibition, hits mostly inhibitors | hit rate 4.4% among 360,000; also: % is scaled to controls: 0 for no effect and ±100 for the full control effect; nearly all actives have a fitted effect of over 60% in size
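Complex of BAZ2B and biotin-H3K14Ac (50 nM apiece) forms over 30 min at RT, then faces library compounds up to 110 uM for another 30 min; AlphaScreen beads added, 20 min dark incubation, luminescence read.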
Sfp inh: qHTS Assay for Inhibitors of Bacillus subtilis Sfp phosphopantetheinyl transferase (PPTase). AID 1490, 2009. Biochemical Sfp PPTase activity, qHTS. hit rate 3.5% among 310,000. Potency, µM, without a hit: largest response in the series, negative = inhibition, most hits filed as inhibitors;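 also: the enzyme is Sfp with the accession as filed and its product quenches rhodamine fluorescence; 0% = enzyme reaction without inhibitor and -100% = no enzyme wells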
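Compounds were incubated with enzyme (final 15 nM) for 15 min at room temperature before substrate addition started the reaction. Fluorescence at 525 nm excitation, 598 nm emission was recorded immediately and after 30 minutes.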
* marks the source's active call; other numbers are inactive results; ? = inconclusive; . = no result given; ! = repeats disagree; [ ] = another dose, or the depositor's remark. Calls follow the shape of the dose curve; as a rule, active = well fitted curve in the direction sought with a large enough effect; inconclusive = small, poorly fitted or top-dose-only effect, or another doubt; inactive = no such curve, though single readings can be large; an effect the other way counts as inactive or inconclusive. Potency is read from the fitted curve at half-maximal effect.

SMILES	HP1b binding inh	L3MBTL1 block	JMJD2A Tudor	G9a inh	BAZ2B block	Sfp inh
CC(C)n1c(/C=C\[C@@H](O)C[C@@H](O)CC(=O)O)c(-c2ccc(F)cc2)c2ccccc21	.	.	.	12.4%[21.5 µM]	.	46.5%
Cc1cccc(N2C(=O)NC(=O)/C(=C\c3cccn3-c3ccc(Cl)cc3)C2=O)c1	27.8%	-5.6%	-9.8%	24.0%[0.501 µM]	4.5%	50.1µM*
C[C@]12CCC(=O)C(O)=C1CC[C@@H]1[C@H]3CCC(=O)[C@@]3(C)CC[C@@H]12	.	.	.	-35.0%[2.33 µM]	.	11.5%
CCc1cc(=O)oc2cc(C)cc(OCC(=O)N3CCC(C(=O)O)(c4ccccc4)CC3)c12	44.1%	.	-8.8%	-7.6%[12.7 µM]	-25.7%	9.0%
CCC(C)N1C(=O)/C(=C\c2cc3c4c(c2)CCCN4CCC3)C(=O)NC1=S (stereo not drawn)	?	-26.0%	14.1µM*	44.7µM*	?	?
COc1ccc(C(=O)C(C)(C)NO)cc1	?	-2.2%	50.1µM*	?	?	-5.7%
Cc1ccccc1N1C(=O)/C(=C/c2ccco2)C(=O)NC1=S	.	.	.	1.78µM*	1.12µM*	20µM*
CNNC	.	.	.	.	.	11.2µM*
CC(=O)O[C@@H]1[C@@H](O)C2OC3C=C(C)C(=O)[C@@H](O)[C@]3(CO)C1(C)C21CO1 (stereo partly drawn)	.	.	.	.	.	2.4%
C[C@@]12CC[C@H](O)C[C@@H]1CC[C@H]1[C@@H]2C[C@@H](O)[C@]2(C)[C@@H](C3=CC(=O)OC3)CC[C@]12O	.	.	.	10.4%[21.5 µM]	.	-4.9%
CC1=C2CCC3C4CCC(=O)[C@@]4(C)CCC3[C@]2(C)CCC1=O (stereo partly drawn)	.	.	.	-35.1%[2.33 µM]	.	-4.2%
c1cncc(CNCCN2CCNCC2)c1	24.9%	.	-2.1%	.	.	.
COc1ccc(CCN(C)Cc2ccc(F)cc2F)cc1OC	?	.	3.98µM*	10µM*	?	-24.2%
O=[N+]([O-])c1ccccc1CNCCc1c[nH]c2ccccc12	?	-9.7%	22.4µM*	.	50.1µM*	-10.4%
Cn1ncnc2c(=O)n(C)c(=O)nc1-2	62.1%	-19.2%	-4.3%	12.6µM*	7.7%	?
Cc1cc(N2CCCC2)ccc1C=C(C#N)C#N	40.0%	.	-2.8%	17.6%[59 µM]	-18.9%	11.5%
C#C[C@@]1(O)CC[C@@H]2[C@@H]3CCC4=CC(=O)CC[C@@]4(C)[C@H]3CC[C@]21C	.	.	.	14.9%[21.5 µM]	.	-3.3%
C[C@]12CC[C@H]3[C@@H](C[C@H](F)C4=CC(=O)CC[C@@]43C)[C@@H]1CC[C@@H]2O	.	.	.	19.5%[59 µM]	.	-6.6%
COC[C@H]1OC(=O)c2coc3c2[C@@]1(C)C1=C(C3=O)[C@@H]2CCC(=O)[C@@]2(C)C[C@H]1OC(C)=O	25.4%	.	-4.9%	5.01µM*	.	35.5µM*
NO	.	.	.	46.6%[12.7 µM]	.	.
O=C(Cc1ccccc1)N1CCN(Cc2cccc(Cl)c2)CC1	?	20.6%[2.29 µM]	3.16µM*	20.8%[0.501 µM]	?	-17.7%
Cc1cc2oc(=O)cc(-c3ccccc3)c2c(C)c1-c1ccc(CO)cc1	32.9%	-6.8%	-13.7%	?	.	126µM*
Oc1ccc2ccccc2c1CN1CC=C(c2ccccc2)CC1	51.3%	4.3%	-2.0%[57.1 µM]	44.7µM*	-14.7%	12.4%
COc1cccc(-n2c(O)c(C=NCCN3CCOCC3)c(=O)[nH]c2=O)c1	62.8%	4.4%	-10.8%	44.7µM*	7.6%	9.6%
CCCCCCCCN=Cc1c(O)[nH]c(=O)[nH]c1=O	27.3%	.	-6.9%	.	1.9%	-9.0%
SMILES	HP1b binding inh	L3MBTL1 block	JMJD2A Tudor	G9a inh	BAZ2B block	Sfp inh
CN1C2CCC1CC(OC(=O)C1CCC(C(=O)OC3CC4CCC(C3)N4C)(c3ccccc3)c3ccccc31)C2 (stereo not drawn)	.	.	.	.	.	14.3%
COc1ccc2[nH]c3c(c2c1)CCNC3C (stereo not drawn)	45.4%	-4.2%	-22.6%	18.6%	-23.5%	11.7%
COc1ccc(N/N=C/c2c(O)n(-c3ccc(C)c(C)c3)c(=O)[nH]c2=O)cc1	-13.5%	-0.3%	35.5µM*	1µM*	-35.7%	-25.1%
Cc1ccc2c(c1)NP(=S)(Oc1ccccc1)N2 (stereo not drawn)	-16.6%	.	-24.7%	.	.	.
CCCCn1c(C)c(C(=O)OCC)c2c(CN3CCCC3)c(O)ccc21	6.0%	.	-30.6%	39.8µM*	-34.9%	-6.3%
C=CCNC(=S)/N=C/c1c(O)[nH]c(=O)[nH]c1=O	21.1%	3.6%	-2.7%	.	7.6%	44.7µM*
CCCCCc1nc2c(c(=O)c3ccccc3n2C)c(=O)n1C1CCCCCC1	0.7%	-5.3%	-27.1%	-4.3%	-24.3%	39.8µM*
CCc1ccccc1NC(=O)NNS(=O)(=O)c1cc(C)ccc1C	20.9%	.	-14.4%	58.3%	-0.4%	5.0%
NCC(O)c1cc(O)c(O)cc1F (stereo not drawn)	?	?	10µM*	9.47µM*!	0.6%	.
CCOc1cc(-c2ccc(N)c(OCC)c2)ccc1N	8.91µM*	?	?	?	14.1µM*	-26.7%
CC[C@H]1CN2CC[C@@H]1C[C@H]2[C@@H](O)c1ccnc2ccc(OC)cc12	.	.	.	6.2%[21.5 µM]	.	22.3%
NC(=O)CSP(=O)(c1ccccc1)c1ccccc1	18.1%	0.0%	-31.4%	12.6µM*	-22.2%	15.8µM*
COc1ccc(-c2oc(=O)n(C)c2-c2ccc(OC)cc2)cc1	0.0%	.	?	-14.1%	31.6µM*	1.2%
O=[N+]([O-])c1ccc(Cl)c([N+](=O)[O-])c1	1.8%	-7.7%	?	-33.9%[59 µM]	-33.6%	.
CC1CC(C)C(=O)[C@H](C(O)CC2CC(=O)NC(=O)C2)C1 (stereo partly drawn)	.	.	.	-29.9%[2.33 µM]	.	21.2%
CCCN1CCO[C@@H]2c3cc(O)ccc3OC[C@H]21	76.5%	6.1%	-9.4%	17.8µM*!	-3.2%	28.0%
O=C(OCC(=O)N1CCOCC1)c1ccc[nH]c1=O	-3.8%	3.7%	17.8µM*	20µM*	.	1.7%
CCN(CC)S(=O)(=O)c1cccc(N=Nc2c(O)n(CC)c(=S)n(CC)c2=O)c1	?	-18.3%	20µM*	?	?	11.7%
C=C(C)C1CNC(C(=O)O)C1CC(=O)O (stereo not drawn)	.	.	.	.	.	-29.1%
